Screening results: PubChem, Broad Institute
This excerpt belongs to a sample that is enriched for hits.
Tg IFNy HTS – T. gondii growth inhibition with IFN-gamma, primary screen, cell-based; Toxoplasma gondii growth in IFN-gamma-treated host cells; active compounds read low; activity change, negative = inhibition, % (test concentration not listed); 3.8% of 69,000 active; AID 1259416, 2018; in the data active = activity change below about -70%, passing the limit was not always enough;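 note: host cells are HeLa cells infected with Toxoplasma gondii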
Numbers without * were called inactive; i = inactive; ! = a repeat was not active.

SMILES | Tg IFNy HTS
Clc1cccc(-c2nnc(-c3nc(NCc4ccco4)c4ccccc4n3)o2)c1 | -69.2
Cc1cccc(C)c1NC(=O)c1nnn(Cc2nc(-c3cccc(Cl)c3)oc2C)c1C | 26.2
CCCSCCNC(=O)c1c(O)cccc1O | 156.1
O=c1cc(-c2cccnc2)nc(-c2ccc(CN3CCCNCC3)cc2)[nH]1 | -46.1
Cc1ccc(C)c(Cn2c(CNC(=O)c3cccs3)nc3ccccc32)c1 | -12.5
Cc1nc(-c2ccc(F)cc2)sc1CCNC(=O)c1ccc(C(C)(C)C)cc1 | -25.9
Cn1c(-c2ccc(Cl)cc2)n[nH]c1=S | -96.9*
COc1ccc(Oc2ccc(NC(=O)C3C4CC5OC(=O)C3C5C4)cc2)cc1 (configuration not stated) | -6.7
CCCCc1c(C)[nH]c2ccccc2c1=O | -99.1*
C[C@H](CO)N1C[C@H](C)[C@@H](CN(C)S(=O)(=O)c2ccc(F)cc2)OCCCC[C@H](C)Oc2ccc(N(C)C)cc2C1=O | i
CCCc1cc(C(=O)N(C)CCOc2ccccc2)n[nH]1 | 91.2
O=S1(=O)CS(=O)(=O)Oc2ccccc2O1 | -30.8
CC(=O)Nc1ccc(C(=O)N(Cc2cccc(F)c2)C2(C(=O)NCc3ccccc3)CCN(C(C)=O)CC2)cc1 | 36.1
COc1ccc(-c2nn(CCC#N)c(=O)[nH]2)cc1 | 23.1
CC(C)c1ccc(NS(=O)(=O)c2cc3c4c(c2)CCC(=O)N4CCC3)cc1 | 2.0
CCCCOc1ccc(CC(=O)NO)cc1 | -100.1*!
CCOc1ccccc1N(Cc1nc(-c2ccccc2)oc1C)S(=O)(=O)c1ccccc1 | -60.7
Fc1ccccc1CNc1nc(-c2nnc(-c3cccc(Cl)c3)o2)nc2ccccc12 | -80.1*
CCN1C(=O)CCc2cc(NC(=O)/C=C/c3ccc(C)cc3)ccc21 | -10.1
Cc1ccc(NC(=O)c2c(O)c3cccnc3n(-c3ccccc3)c2=O)c(C)c1 | -9.3
Cc1cccc(C)c1NS(=O)(=O)c1cc2c3c(c1)CCC(=O)N3CCC2 | -3.5
O=C(c1sc2cc(Cl)ccc2c1Cl)N1c2ccccc2Sc2ccccc21 | -80.3*
Cc1ccc2[nH]c(C(=O)O)c(CN3CCN4CCN(C)C(=O)C4C3)c2c1 (configuration not stated) | -37.3
COc1ccc(F)c(-c2nc(OC)cc(OC)n2)c1 | -16.1
Cc1ccc(C(=O)Nc2ccc(-c3nc(Cn4cc(C)cn4)c(C)o3)cc2)cc1 | 61.7
SMILES | Tg IFNy HTS
Cc1ccc2c(c1)CCC21CCN(CC(=O)O)CC1 | -3.5
O=C(Cc1ccccc1)N1CC(=O)N2[C@H](CO)[C@@H](c3ccc(-c4ccc(F)cc4)cc3)[C@H]2C1 | -30.4
OC(CSc1nc2ccccc2s1)Cn1c2ccccc2c2ccccc21 (configuration not stated) | -74.5*
O=C(Nc1cnn(-c2ncncc2N2CCCCC2)c1)C1CCCCC1 | -79.7*
O=S(=O)(Nc1cc(Sc2ncn[nH]2)c(O)c2ccccc12)c1cccs1 | -98.3*
CC1(C)CC(c2nccn2-c2ccc(Oc3nn[nH]n3)cc2)CCO1 (configuration not stated) | 0.3
Cc1ccc(C(=O)Nc2ccc(-c3nc(Cn4nc(C)cc4C)c(C)o3)cc2)c(C)c1 | 115.4
C[C@]12CC[C@@H]3c4cc(O)c(O)cc4CC[C@H]3[C@@H]1CC[C@@H]2O | -67.1
Cc1ccc(CN2CCC(CNC(=O)C(C)n3c4ccccc4c4cnn(C)c(=O)c43)C2)cc1 (configuration not stated) | -103.5*
OCCOCCN1CCN(C(c2ccccc2)c2ccc(Cl)cc2)CC1 (configuration not stated) | -96.9*!
COCC(=O)Nc1ccc(-c2nc(Cn3nc(C)c(C)c3C)c(C)o2)cc1 | 59.6
COc1ccc(C)cc1NC(=O)N1CCCC2(C1)Nc1cccnc1NC2=NC1CCCC1 (configuration not stated) | 31.4
Cc1onc(-c2c(Cl)cccc2Cl)c1-c1nnc(NC(=O)c2ccco2)s1 | -61.2
Cn1c(=O)c(-c2nc(-c3cccc(Cl)c3)no2)c(O)c2cc(F)ccc21 | -8.8
CO[C@H](CN(C)S(=O)(=O)c1ccc(C)cc1)[C@H](C)CN(C(=O)Nc1ccccc1F)[C@@H](C)CO | 27.7
Cc1c(C(=O)N2CCCCC2)oc2ccc3c(c12)C(O)CC1(CCCCC1)O3 (configuration not stated) | -111.8*
CCCNC(=O)Nc1ccc2c(c1)C(=O)N(C)C[C@H](OC)[C@@H](C)CN(C)[C@H](C)CO2 | -27.5
c1ccc(SSc2ccccc2)cc1 | 9.5
CCc1ccc(S(=O)(=O)N2CCc3nc(CNC(=O)C4CCC4)n(C)c3C2)cc1 | -46.5
CCSc1nc(CC(=O)NCCc2c[nH]c3ccccc23)cs1 | 26.8
CCOC(=O)C1CCN(C(=O)c2nn(-c3ccccc3)nc2C)CC1 | -4.9
C[C@H]1CN([C@@H](C)CO)C(=O)c2ccccc2-c2ccccc2CO[C@@H]1CN(C)C(=O)[C@H]1CCCN1C | 57.4
COc1ccc(C#Cc2ccc3c(c2)[C@H]2[C@H](CCN2C(=O)c2cnccn2)[C@H](CO)N3)cc1 | -58.5
COc1ccc(-c2nc(Nc3ccc(Br)cc3F)c3ccccc3n2)cc1 | 7.3
COc1ccc(CN2CCCC2)cc1Oc1cc(C(F)(F)F)cc(C)n1 | -4.5
SMILES | Tg IFNy HTS
O=C(Nc1ccc2ccccc2n1)c1ccc(Cl)cc1 | 304.7
CCSc1nnc(NC(=O)CCc2ccc(C)o2)s1 | 19.3
Cc1nc(CCNc2nc(-c3cccnc3)nc3c2CCNC3)sc1C | 136.1
CS(=O)(=O)N1CC(C(=O)Nc2nc(-c3ccccn3)cs2)Oc2ccccc21 (configuration not stated) | -101.3*
CC(C)c1ccc(S(=O)(=O)c2cnc(N3CCC(C(N)=O)(N4CCCCC4)CC3)nc2N)cc1 | 26.9
COc1ccc2c3c([nH]c2c1)[C@@H](CO)N(Cc1nccs1)CC31CN(Cc2ccncc2)C1 | 381.2
COc1nccc(-c2c(-c3ccc(F)cc3)ncn2C2CCNCC2)n1 | -66.2
CCCC(=O)N1CCc2c([nH]c3ccccc23)C1c1ccccc1 (configuration not stated) | 259.0
CN(C)CCOCc1cncc2c1CCN(C(=O)c1ccc[nH]1)C2 | -49.9
COCCn1c2c(ccc1=O)CC(NS(C)(=O)=O)CC2 (configuration not stated) | 7.8
CCCN(Cc1ccc(OC)cc1)C(=O)c1cnc(N(C)C)nc1C | 6.8
COc1ccc(C[C@H]2CCn3cc(nn3)COC[C@@H](C)NC2=O)cc1 | -39.5
COc1ccc2c(CN3CCCCC3c3ccccn3)[nH]nc2c1 (configuration not stated) | -11.5
Cc1ccc(NC(=O)c2nnn(Cc3nc(-c4ccc(Cl)cc4)oc3C)c2C)c(C)c1 | 15.3
COc1ccc(CN2COc3ccc(Cl)cc3C2)cc1 | -89.1*
CCN1c2cc(C)ccc2-n2cccc2C12CCN(C(=O)Nc1cccc(Cl)c1)CC2 | -82.5*
COc1ccc(C(=O)N2CCC[C@@H]2C(=O)NCCc2csc(-c3ccccc3)n2)cc1 | 13.0
CC1=C(C(=O)Nc2ccc(CN3CCC(C)CC3)cc2)C2(CCN(Cc3ccccc3)CC2)OC1=O | -62.7
CCn1c(C)cs/c1=N/C(=S)Nc1ccccc1C | -2.5
